High-throughput results deposited in PubChem by National Center for Advancing Translational Sciences (NCATS).
In the library only some 12% were active in any assay of this set; here they are far more common.
JMJD2A Tudor = inhibitors of human JMJD2A Tudor domain | actives 4.4% (n = 390,000) | Potency, µM (titrated, usually from 114 µM), for inactives: at the top dose activity change, negative = inhibition, most hits filed as inhibitors | AlphaScreen JMJD2A-Tudor / H3K4me3 peptide binding | O75164; note: potency is the fitted concentration of half-maximal effect; % is set by controls: 0 for no effect and ±100 for the full control effect; nearly all actives have a fitted effect of over 50% in size
BAZ2B inh = inhibitors of human BAZ2B bromodomain; AlphaScreen BAZ2B-H3K14Ac peptide displacement; Potency, µM (series often up to 114 µM), for inactives: at the top dose activity change, negative = inhibition, hits mostly inhibitors; actives 4.4% (n = 360,000); AID 504333; note: potency is the fitted concentration of half-maximal effect; % is set by controls: 0 for no effect and ±100 for the full control effect; nearly all actives have a fitted effect of over 60% in size
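AlphaScreen displacement of biotin-H3(5-23)K14Ac peptide (50 nM final) from BAZ2B (50 nM final) in PBS pH 7.4, 0.01% Tween-20; complex preformed 30 min RT, then compounds (top 110 uM) 30 min RT, beads 20 min dark.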
G9a inh = G9a (human) methyltransferase inhibition; G9a H3K9 monomethylation, AlphaScreen, 2 h; AID 504332; actives 8.8% (n = 350,000); Q96KQ7; Potency, µM (top dose mostly 102 µM), for the others: top-dose activity, negative = inhibition, most hits filed as inhibitors; note: potency is the fitted concentration of half-maximal effect; % is set by controls: 0 for no effect and ±100 for the full control effect; nearly all actives have a fitted effect of over 75% in size
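AlphaScreen detection with an anti-monomethyl H3K9 antibody quantified product after a 2 h room-temperature reaction containing 500 nM biotinylated H3K9 peptide, 20 µM SAM and 20 nM enzyme, which had been preincubated 15 min with compound.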
PI5P4K alpha inh = PI5P4K alpha (human) kinase inhibition; actives 1.2% (n = 330,000); P48426; PI5P4Kalpha enzyme, ADP-Glo luminescence, 60 min; hits give low values; AID 652105; max response, %; active = max response of -50% or lower; inconclusive = between -30% and -50%; inactive = -30% or higher; note: value at the top dose of about 77 µM; % is set by controls: 0 for no effect and ±100 for the full control effect
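Enzyme plus substrate dispensed, test compounds pinned in, then ATP (5 microM final) added. After 60 min at RT, ADP-Glo reagent 1 for 45 min and reagent 2 for 30 min preceded luminescence imaging.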
PLK1 PBD inh = PLK1 (human) polo-box domain binding inhibition | Plk1 PBD binding of FITC phosphopeptide, fluorescence polarization | Potency, µM, for inactives: max response, negative = inhibition, actives largely listed as inhibitors | actives 2.8% (n = 360,000); note: potency is the fitted concentration of half-maximal effect; series mostly up to about 57 µM; % is set by controls: 0 for no effect and ±100 for the full control effect; nearly all actives have a fitted effect of over 65% in size
HP1b binding inh = inhibitors of HP1-beta chromodomain binding to methylated histone tails. AlphaScreen HP1-beta / biotin-H3K9me3 peptide binding. Potency, µM (highest dose often 114 µM), inactives show top-dose activity change, negative = inhibition, most hits filed as inhibitors. actives 0.56% (n = 390,000); note: potency is the fitted concentration of half-maximal effect; nearly all actives have a fitted effect of over 70% in size
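AlphaScreen: HP1-beta (50 nM) preformed 30 min with biotin-H3(1-18)K9me3 peptide (50 nM) in PBS pH 7.4, 0.01% Tween-20. Compound added for 30 min at RT, then streptavidin donor/nickel chelate acceptor beads (10 ug/mL) for 30 min.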
JMJD2E inh-1 = inhibitors of human JMJD2E demethylase, 8HQ series round 1 | Potency, µM (top dose mostly 57 µM), inactives show at the highest dose activity, negative = inhibition, hits mostly inhibitors | shares compounds with BAZ2B inh | actives 89% (n = 130) | JMJD2E demethylase, FDH-coupled NADH fluorescence
JMJD2E inh-2 = confirmation of inhibitors of human JMJD2E demethylase. Potency, µM (series often up to 56.8 µM), for inactives: at the highest dose activity change, negative = inhibition, actives largely listed as inhibitors. Recombinant JMJD2E, FDH-coupled NADH fluorescence (FDH is formaldehyde dehydrogenase). actives 93% (n = 140). shares compounds with JMJD2A Tudor
FDH inh = counter-screen for JMJD2E inhibitors: Pseudomonas putida formaldehyde dehydrogenase; shares compounds with JMJD2A Tudor; FDH enzyme assay, NADH fluorescence kinetic; Potency, µM (top dose mostly 56.7 µM), for the others: top-dose activity, negative = inhibition, most hits filed as inhibitors; actives 10% (n = 140)
JMJD2E MALDI inh = inhibitors of human JMJD2E demethylase. actives 90% (n = 45). recombinant JMJD2E demethylation, MALDI-TOF-MS. Potency, µM, most hits filed as inhibitors. shares compounds with JMJD2A Tudor. AID 2688;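 active = compounds whose IC50 for blocking JMJD2E demethylation is below 100 µM; inconclusive = dose dependent effect but IC50 above 100 µM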
Active calls of the source: *; [ ] = dose if it differs, or a comment. Unless noted, calls come from the whole dose curve; as a rule, active = well fitted curve in the direction sought with a large enough effect; inconclusive = small, poorly fitted or top-dose-only effect, or another doubt; inactive = no such curve, though single readings can be large; an effect the other way counts as inactive or inconclusive.

Results for Oc1ccc(CNc2ccc(F)cc2Cl)c2cccnc12 ?
JMJD2A Tudor: 56.2µM*; JMJD2E inh-1: 5.76µM*; JMJD2E inh-2: 1.12µM*; FDH inh: -18.2%; JMJD2E MALDI inh: 16.1*

What do the screens show for `O=C(/C=C/c1ccccc1[N+](=O)[O-])NNC(=O)c1ccncc1`?
JMJD2A Tudor: -6.4%; BAZ2B inh: 5.8%; G9a inh: 22.0%[2.33 µM]; PI5P4K alpha inh: 1.0; PLK1 PBD inh: -19.3%; HP1b binding inh: 37.9%

How did Cc1cc(C)n(Cc2ccc(C(=O)Nc3ccc(Br)cc3C)o2)n1 do in these assays?
JMJD2A Tudor: -12.5%; BAZ2B inh: -20.6%; G9a inh: 2.5%[59 µM]; PI5P4K alpha inh: 5.0; PLK1 PBD inh: -16.2%; HP1b binding inh: 17.6%

Results for O=C(NC1CCCCC1)c1[nH]c(C(F)(F)F)nc1-c1ccccc1 ?
PI5P4K alpha inh: 0.5; PLK1 PBD inh: -8.9%

What do the screens show for `Oc1ccc(CNc2cccc(F)c2)c2cccnc12`?
JMJD2A Tudor: 56.2µM*; JMJD2E inh-1: 1.12µM*; JMJD2E inh-2: 1.12µM*; FDH inh: -9.1%; JMJD2E MALDI inh: 14.5*

How did COc1cccc(=O)c2c(C)n(-c3ccc(C(=O)O)cc3)c(C)c12 do in these assays?
JMJD2A Tudor: -28.5%; BAZ2B inh: inconclusive; G9a inh: inconclusive; PI5P4K alpha inh: -3.2; PLK1 PBD inh: -29.2%; HP1b binding inh: -16.1%

How did Oc1ccc(CNc2ccccc2Br)c2cccnc12 do in these assays?
JMJD2A Tudor: 50.1µM*; JMJD2E inh-1: 3.55µM*; JMJD2E inh-2: 3.55µM*; FDH inh: -9.1%; JMJD2E MALDI inh: 24.1*

Results for Cc1ccc(-n2c(SCC(=O)Nc3ccc4c(c3)OCO4)nc3c([nH]c4ccccc43)c2=O)cc1 ?
JMJD2A Tudor: inconclusive; BAZ2B inh: -6.5%; G9a inh: -4.5%[59 µM]; HP1b binding inh: 11.1%[57 µM]

What do the screens show for `CCc1cccc2c(-c3ccc(F)cc3)nc(SCC(=O)Nc3ccccc3)nc12`?
JMJD2A Tudor: -13.8%; BAZ2B inh: 2.2%; G9a inh: -0.3%[59 µM]; HP1b binding inh: 20.2%

How did Oc1ccc(CNCc2ccccc2F)c2cccnc12 do in these assays?
JMJD2A Tudor: 25.1µM*; JMJD2E inh-1: 6.46µM*; JMJD2E inh-2: inconclusive; FDH inh: -18.2%; JMJD2E MALDI inh: 21.2*

Results for COc1ccc(Nc2cc(O)c3ncccc3c2)cc1 ?
BAZ2B inh: 28.2µM*; G9a inh: 17.2%[12.7 µM]; JMJD2E inh-1: 11.5µM*; JMJD2E inh-2: 9.13µM*; FDH inh: -36.4%; JMJD2E MALDI inh: 21.6*

What do the screens show for `CN1CCN(Cc2cc(COCc3ccccc3)c3cccnc3c2O)CC1`?
JMJD2A Tudor: 17.8µM*; BAZ2B inh: 10µM*; G9a inh: inconclusive; PI5P4K alpha inh: 2.1; PLK1 PBD inh: -9.5%; HP1b binding inh: 4.4%; JMJD2E inh-1: 6.31µM*; JMJD2E inh-2: 6.31µM*; FDH inh: -27.3%

Results for CN1CCN(C2CCN(Cc3ccc(O)c4ncccc34)CC2)CC1 ?
JMJD2A Tudor: 44.7µM*; BAZ2B inh: 8.91µM*; G9a inh: -43.2%[2.33 µM]; HP1b binding inh: -6.1%; JMJD2E inh-1: 3.16µM*; JMJD2E inh-2: 3.16µM*; FDH inh: -9.1%

What do the screens show for `Cc1cc(Nc2cccc(Cl)c2)n2ncnc2n1`?
JMJD2A Tudor: -4.9%; BAZ2B inh: 7.6%; G9a inh: 8.3%; PI5P4K alpha inh: -14.3; PLK1 PBD inh: -4.9%; HP1b binding inh: 59.3%

What do the screens show for `CN(C)CCCNC(=O)c1ccc(-c2cc(O)c3ncccc3c2)cc1`?
JMJD2A Tudor: 20µM*; BAZ2B inh: 7.08µM*; G9a inh: 4.8%[12.7 µM]; HP1b binding inh: -33.1%; JMJD2E inh-1: 32.4µM*; JMJD2E inh-2: 15.8µM*; FDH inh: 0.0%

Results for Oc1cc(-c2ccc(N3CCCCC3)nc2)cc2cccnc12 ?
JMJD2A Tudor: -27.8%; BAZ2B inh: 8.6%; G9a inh: -2.8%[12.7 µM]; HP1b binding inh: 58.3%; JMJD2E inh-1: 25.7µM*; JMJD2E inh-2: 31.6µM*; FDH inh: -72.7%

What do the screens show for `COc1ccc(/C=C(\NC(=O)c2cccs2)C(=O)NN)cc1OC`?
JMJD2A Tudor: 0.3%; BAZ2B inh: -0.8%; G9a inh: 7.5%; PI5P4K alpha inh: 12.6; PLK1 PBD inh: 4.3%; HP1b binding inh: 38.1%

How did O=C(c1ccco1)N1CCC[C@@]2(CCN(Cc3ccccc3)C2)C1 do in these assays?
G9a inh: 1.5%[12.7 µM]

What do the screens show for `OCc1cn(Cc2ccc(O)c3ncccc23)cn1`?
BAZ2B inh: 1µM*; G9a inh: -21.2%[12.7 µM]; JMJD2E inh-1: 11.2µM*; JMJD2E inh-2: 11.2µM*; FDH inh: -9.1%

How did Oc1ccc(CCc2c(F)cccc2F)c2cccnc12 do in these assays?
JMJD2A Tudor: -18.4%; JMJD2E inh-1: 8.13µM*; JMJD2E inh-2: 12.9µM*; FDH inh: 0.0%; JMJD2E MALDI inh: 39.4*

How did O=c1c(-c2ccc(Cl)cc2)nc2cnc(N3CCNCC3)nc2n1CCc1ccccc1 do in these assays?
G9a inh: -3.2%[0.501 µM]

Results for CSc1nnc(CNC(=O)c2ccccc2)n1-c1cccc(C)c1 ?
JMJD2A Tudor: -2.8%; BAZ2B inh: 2.5%; G9a inh: 18.0%[59 µM]; PI5P4K alpha inh: 2.5; PLK1 PBD inh: 0.7%; HP1b binding inh: 32.5%

Results for CCN(CC)CCNC(=O)c1ccc(NC(=O)Cc2ccc(OC)c(S(=O)(=O)N3CCOCC3)c2)cc1 ?
JMJD2A Tudor: -7.8%; PI5P4K alpha inh: 0.9; PLK1 PBD inh: -5.5%; HP1b binding inh: 31.3%
